# Measurements taken from publication PMC7826789 (International Journal of Molecular Sciences, 2021).
# Experiments:
# Settings in all cases: Compound Concentration (nM):1000
# GRK1 = tested on: GRK1
# GRK2 = tested on: T1, GRK2
# T1 construct: gene ADRBK1
# GRK3 = tested on: T2, GRK3
# T2 construct: gene ADRBK2
# GRK4 = tested on: GRK4
# GRK7 = tested on: GRK7
# GSK3A = tested on: GSK3A
# GSK3B = tested on: GSK3B
# HASPIN = tested on: T3, HASPIN
# T3 construct: gene GSG2
# HCK = tested on: HCK
# HIPK1 = tested on: HIPK1
# HIPK2 = tested on: HIPK2
# HIPK3 = tested on: HIPK3
# HIPK4 = tested on: HIPK4
# HPK1 = tested on: T4, HPK1
# T4 construct: gene MAP4K1
# HUNK = tested on: HUNK
# ICK = tested on: ICK
# IGF1R = tested on: IGF1R
# IKK-alpha = tested on: T5, IKK-alpha
# T5 construct: gene CHUK
# IKK-beta = tested on: T6, IKK-beta
# T6 construct: gene IKBKB
# IKK-epsilon = tested on: T7, IKK-epsilon
# T7 construct: gene IKBKE
# 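Also: KINOMEscan scanMAX binding as percent activity remaining versus control; lower means stronger binding.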
Structure (SMILES),Percent Control (GRK1) [%],Percent Control (GRK2) [%],Percent Control (GRK3) [%],Percent Control (GRK4) [%],Percent Control (GRK7) [%],Percent Control (GSK3A) [%],Percent Control (GSK3B) [%],Percent Control (HASPIN) [%],Percent Control (HCK) [%],Percent Control (HIPK1) [%],Percent Control (HIPK2) [%],Percent Control (HIPK3) [%],Percent Control (HIPK4) [%],Percent Control (HPK1) [%],Percent Control (HUNK) [%],Percent Control (ICK) [%],Percent Control (IGF1R) [%],Percent Control (IKK-alpha) [%],Percent Control (IKK-beta) [%],Percent Control (IKK-epsilon) [%]
COc1ccc2[nH]c3c4[nH]c5ccc(OC)cc5c4c4c(c3c2c1)C(=O)NC4=O [GW296115X],95,88,70,100,64,100,68,76,74,56,64,44,70,90,91,89,97,89,87,48
NS(=O)(=O)c1ccc(Nc2ncc(-c3ccccc3)o2)cc1 [GW572399X],100,100,100,100,100,99,83,100,100,100,72,75,100,100,92,89,100,90,100,78
COc1ccccc1-c1cc(/C=C2\C(=O)Nc3ncc(Br)cc32)cc(Br)c1O [GW442130X],100,100,100,100,63,100,100,100,100,66,100,100,92,99,69,81,100,100,100,100
Cl.O=C(Nc1ccc(Oc2ccc3[nH]c(NC(=O)c4ccco4)nc3c2)cc1)Nc1cc(C(F)(F)F)ccc1F [GW683134A],100,100,100,100,100,100,88,100,41,100,100,100,16,44,63,100,100,24,88,100
NS(=O)(=O)c1ccc(N/N=C2\C(=O)Nc3ccc(-c4cnco4)cc32)cc1 [GW276655],87,94,100,39,81,15,80,0.3,95,35,28,20,51,100,61,8.8,83,55,76,82
NS(=O)(=O)c1ccc(N/N=C2\C(=O)Nc3ccc(C(=O)NCCc4c[nH]cn4)cc32)cc1 [GW300660X],80,100,99,100,100,50,19,3.6,100,25,7.5,12,100,74,100,22,100,85,100,100
Cl.O=C(Nc1ccc(Oc2ccc3[nH]c(NC(=O)c4ccccc4)nc3c2)cc1)Nc1cc(C(F)(F)F)ccc1F [GW709042A],99,100,97,100,100,100,99,92,71,94,98,100,13,75,90,100,100,75,100,86
COc1cc(C=NNc2ncnc3c2cnn3-c2ccccc2)ccc1O [GW513184X],100,100,100,28,84,7.7,87,100,78,43,91,75,67,100,58,91,100,100,100,100
COc1ccc2cc(-c3c(-c4ccncc4)nc(-c4ccc(S(C)(=O)=O)cc4C)n3C)ccc2c1 [SB-633825],70,81,63,100,94,100,100,94,72,77,82,70,63,85,100,69,79,57,66,82
NS(=O)(=O)c1ccc(N/N=C2\C(=O)Nc3ccc(Cl)cc32)cc1 [GW280670X],100,100,100,100,100,54,91,97,100,98,100,90,100,88,100,94,100,100,100,72
CN1CCN(C(=O)c2ccc(NC(=O)Nc3ccc(N(C)c4ccnc(Nc5ccc(CS(C)(=O)=O)cc5)n4)cc3)cc2)CC1.Cl [GW830263A],100,100,97,4.5,100,100,95,92,100,72,77,71,74,2.6,35,44,100,90,70,38
COc1cc(N2CCN(C(C)C)CC2)ccc1Nc1nc(Nc2ccc(F)cc2C(=O)NC[C@@H](O)CO)c2cc[nH]c2n1 [GSK1392956A],91,100,67,94,93,100,98,86,100,15,23,44,1.4,86,83,100,9.8,100,97,78
COC(=O)Nc1nc2ccc(Oc3ccc(NC(=O)Nc4cc(C(F)(F)F)ccc4F)cc3)cc2s1.Cl [GW693917A],81,91,71,100,84,100,99,76,51,87,88,94,10,51,100,78,100,86,100,71
CN(C)CCNC(=O)Nc1ccc(N(C)c2ccnc(Nc3ccc(CS(C)(=O)=O)cc3)n2)cc1.Cl [GW830900A],89,100,89,7.1,96,100,85,100,100,88,94,81,85,30,55,70,100,100,97,100
COc1cccc(-c2c[nH]c3c(N/N=C/c4ccncc4)ncnc23)c1 [GW814408X],100,100,100,62,100,0,1,51,91,29,53,27,59,70,73,33,100,87,100,100
Cl.O=C(O[C@H]1CN[C@H](C#Cc2cc3ncnc(Nc4ccc5c(cnn5Cc5ccccc5)c4)c3s2)C1)N1CCOCC1 [GSK200398A],86,100,80,100,84,93,90,93,100,91,77,92,92,100,100,96,97,100,100,100
COc1cc2ncn(-c3cc(O[C@H](C)c4ccccc4Cl)c(C(N)=O)s3)c2cc1OC [GSK237701A],100,95,97,18,99,85,97,94,64,68,84,93,99,26,100,91,97,83,92,81
O=C(Nc1n[nH]c2nc(-c3ccc(O)cc3)c(Br)cc12)C1CC1 [SB-725317],100,100,100,100,100,7.5,0.5,100,100,22,36,30,100,86,100,1,100,100,100,84
COc1cccc(-n2ncc3c(N/N=C/c4ccncc4)ncnc32)c1 [GW784752X],99,84,100,88,87,16,2.5,75,100,28,33,23,54,100,95,64,100,98,94,100
O=C1Nc2ccc(C(=O)c3ccco3)cc2C1=Cc1cc(Cl)c(O)c(Cl)c1 [GW406108X],60,100,97,100,65,67,69,2.2,98,11,5.3,5.4,59,96,46,68,100,96,100,30
